# A selection: hits, their analogues and other compounds. The true share with any hit is near 15%.
# HCV inh – inhibitors of hepatitis C virus infection | Huh7.5.1 HCVcc-Cre infection, luciferase reporter, 44 h | Potency, µM (titrated, usually from 41.8 µM), most hits filed as inhibitors | 3.4% of 340,000 active
#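 A cell-based infection assay in which seeded cells (1,000 per well) receive test compound after 4 h, are inoculated with HCVcc-Cre at approximately 0.5 moi, and are incubated 44 h before luminescence detection.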
# Sm TGR block – S. mansoni TGR enzyme inhibition; purified TGR, DTNB reduction, TNB absorbance 405 nm; Potency, µM (top dose mostly 114 µM), most hits filed as inhibitors; 3% of 360,000 active; AID 485364; also: nearly all actives have a fitted effect of over 60% in size
#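 Kinetic colorimetric format: TGR-catalysed, NADPH-driven DTNB reduction monitored via TNB absorbance. Enzyme dispensed at 20 nM; compound exposure 15 min at room temperature before reaction start.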
# Pf growth 48h – inhibits P. falciparum growth in the first generation, 48 h; P. falciparum luciferase growth in erythrocytes, 48 h; Potency, µM (series often up to 28.7 µM), usual class: inhibitors; 5.9% of 310,000 active
#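 Compounds are pin-transferred into medium, infected erythrocytes (2% hematocrit, 0.1% parasitemia final) are added, and plates sit one parasite generation at 37 C in 5% CO2. Detection reagent is then added and luminescence measured.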
# HCMV inh – inhibitors of human cytomegalovirus | HFF cells, HCMV-luciferase reporter, 72 h; stronger effect = lower value | activity change, negative = inhibition, % at 57.5 µM | 4.5% of 410,000 active; in the data active = activity change below about -60%; inconclusive = no clear call, values can overlap the other calls; inactive = above about -39%
#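 Cell-based, HFFs, 1000 cells/well, 16 h 37C; cpds in DMSO + HCMV-luc, MOI 1 PFU/cell; 72 h 37C; OneGlo luminescence after 5 min RT; norm. to buffer vs Salinomycin 10uM.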
# SARS PLP yeast – inhibitors of SARS-CoV papain-like protease in yeast. Potency, µM (series often up to 32.9 µM), actives largely listed as activators. 0.19% of 330,000 active. S. cerevisiae expressing SARS-CoV PLpro, growth rescue; calls by dose curve; also: nearly all actives have a fitted effect of over 55% in size
# Pf growth 96h – P. falciparum growth inhibition at 96 hours; 6.9% of 320,000 active; Potency, µM (doses to about 28.7 µM), usual class: inhibitors; AID 504834; P. falciparum luciferase reporter growth, 96 h
#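 P. falciparum expressing integrated firefly luciferase grown in erythrocytes (2% hematocrit, 0.05% parasitemia final) with compounds for 96 hours at 37 C, 5% CO2. Growth inhibition read as loss of luminescence after adding luciferase detection reagent.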
# Numbers stand for hits; – = inactive; ? = inconclusive; · = not tested or not shown; [ ] = dose if it differs, or a comment. Unless noted, calls follow the shape of the dose curve; as a rule, active = well fitted curve in the direction sought with a large enough effect; inconclusive = small, poorly fitted or top-dose-only effect, or another doubt; inactive = no such curve, though single readings can be large; an effect the other way counts as inactive or inconclusive.
SMILES,HCV inh,Sm TGR block,Pf growth 48h,HCMV inh,SARS PLP yeast,Pf growth 96h
Cc1ccc(NC(=O)C2C3C=CC4(CN(Cc5cccnc5)C(=O)C24)O3)cc1F (stereo unspecified),–,?,–,–,–,?
COc1ccc(CC(=O)Nc2cc(S(=O)(=O)N3CCCC3)ccc2Cl)c(OC)c1,?,–,?,–,–,14.7µM
CN(C)C(=O)c1ccc(Oc2ccc(C(=O)N(C)C)cc2)cc1,–,–,–,–,–,1.9µM
Cc1ccnc(NC(=O)C2CC(=O)N(c3ccc4c(c3)OCCO4)C2)c1 (stereo unspecified),–,–,–,–,–,–
CCCS(=O)(=O)Nc1cc2c(cc1NCc1ccccc1)n(C)c(=O)n2C,·,–,·,–,·,·
CC1=C(C(=O)OC2CCCCC2)C(c2ccc(C)o2)C2=C(CC(C)(C)CC2=O)N1 (stereo unspecified),–,–,12µM,–,–,–
Cc1onc(-c2ccccc2)c1C(=O)Nc1cc(C(F)(F)F)ccc1N1CCOCC1,?,–[11.4 µM],·,–,–,–
O=C(Oc1ccc(C(=S)N2CCOCC2)cc1)c1ccc([N+](=O)[O-])cc1,–,–,–,–,–,1.5µM
Cc1ccc2nc(C(C)(C)C)c(Cc3cccc(F)c3)n2c1,·,·,·,–,·,·
CC1CCc2cc(F)ccc2N1C(=O)CCl (stereo unspecified),?,5.6µM,?,·,–,?
Cc1ccc(NC(=O)c2ccc(OCc3c(C)noc3C)cc2)cc1C,4.47µM,·,·,?,–,·
CCOC(=O)c1cc2c(=O)n3ccccc3nc2n(CC(C)C)c1=NC(=O)c1ccco1,?,–,10µM,–,–,·
CC(=O)c1c(C)[nH]c(C(=O)Nc2nc(-c3ccc(-c4ccccc4)cc3)cs2)c1C,?,–,8.28µM,–,–,7.38µM
Cc1ccc(-c2ccc(CCC(=O)O)n2-c2cccc(O)c2)cc1,–,14µM,–,–,–,·
O=C(NCc1cccc(Br)c1)c1cc(-c2ccccc2)nn1CC1CC(c2cccc([N+](=O)[O-])c2)=NO1 (stereo unspecified),?,·,·,–,·,·
O=C(NC1CCCC1)C1C2C=CC3(CN(Cc4cccs4)C(=O)C13)O2 (stereo unspecified),–,–,–,–,–,–
CC(=O)Oc1ccc(N(C(C)=O)S(=O)(=O)c2cccs2)c2ccccc12,·,?,4.1µM,–,–,·
Brc1ccc(Cn2c(-c3cncs3)nc3ccccc32)cc1,?,–,?,–,–,–
CCCCOC(=O)C1[C@H]2C(=O)N(Cc3cccs3)C[C@]23C=C[C@H]1O3 (stereo partly specified),–,–[11.4 µM],·,–,–,5.2µM
COc1ccccc1CCNC(=O)C(=O)NCC(c1ccco1)S(=O)(=O)c1ccc(F)cc1 (stereo unspecified),·,18µM,·,–,·,·
Cc1ccc(CNc2ccc(-c3nc(C(C)C)no3)cc2[N+](=O)[O-])cc1,·,–,·,–,·,·
OCCCC1CCCN(Cc2cn[nH]c2-c2ccc(F)cc2F)C1 (stereo unspecified),–,–,–,?,–,7.4µM
Cc1[nH]c(=S)c(C#N)c(-c2ccco2)c1C(=O)N(C)C,–,–,–,–,–,–
COc1ccc2nc(N/C(N)=N/C(=S)Nc3c(C)cccc3C)nc(C)c2c1,?,–,?,-71,–,?
CC(C)(C)OC(=O)C[C@@H]1C/C=C\C[C@H](CC(=O)NCCO)C(=O)N[C@@H](Cc2ccccc2)COC1=O,–,·,·,–,–,·
SMILES,HCV inh,Sm TGR block,Pf growth 48h,HCMV inh,SARS PLP yeast,Pf growth 96h
CC(C)(C)n1cccc1/C=C1\C(=O)NC(=O)N(c2ccccc2)C1=O,–,?,–,–,–,10µM
CCCCN(CCCC)C(=O)/C=C/c1cccc([N+](=O)[O-])c1,?,–,?,–,–,–
Cc1cc(C)n(S(=O)(=O)c2cc(Cl)ccc2Cl)n1,–,–,10µM,–,–,–
Nc1cc(Cl)nc(N/N=C/c2ccc([N+](=O)[O-])cc2)n1,–,–,?,–,–,4.65µM
CCOC(=O)CSc1nc2nc(Cl)c(Cl)nc2[nH]1,·,·,·,–,·,·
CC(C)(C)[C@@H]1C=C(C(=O)N2CCN(Cc3ccccc3)CC2)O[C@H](OCCCCO)C1,–,?,–,–,–,?
O=C(NCc1ccco1)c1ccc(COc2ccccc2Cl)cc1,11µM,?,?,–,–,?
CCOC(=O)CNC(=O)Cn1c(C)cc2ccccc2c1=O,–,–,–,–,–,–
Cc1noc(C)c1COc1cccc(C(=O)OCCOc2ccc(F)cc2)c1,–,–,?,–,–,13.1µM
O=S(=O)(c1cccc(Cn2nnc(-c3ccccc3)n2)c1)N1CCOCC1,?,·,·,–,–,·
CCN1CCN(C(c2ccc(F)cc2)c2c(O)cc(C)n(CCOC)c2=O)CC1 (stereo unspecified),·,4.5µM,·,–,·,·
CCOc1ccc(NS(=O)(=O)c2ccc3c(c2)CCN3C(=O)C2CCC2)cc1,–,–,·,?,–,–
NC(=O)c1sc2nc3c(c(-c4ccco4)c2c1N)CCCC3,–,–,–,-64,–,–
c1coc(CN2CCN(C(c3cccs3)c3nnnn3C3CCCC3)CC2)c1 (stereo unspecified),–,–,–,?,–,–
CCOC(=O)c1c(C)oc2c(CN3CCN(C)CC3)c(Br)c(OC)c(O)c12,–,–,–,–,–,?
CCN1/C(=C/C=C/C=C/c2sc3ccccc3[n+]2CC)Sc2ccccc21,–[8.37 µM],50µM,3µM,·,–,3.4µM
COc1ccccc1NC(=S)NC1CCC(CC2CCC(NC(=S)Nc3ccccc3OC)CC2)CC1 (stereo unspecified),–,–,11.7µM,?,–,8.28µM
O=C(CCSc1nc(-c2ccco2)cc(C(F)(F)F)n1)NCC1CCCO1 (stereo unspecified),10µM,–,?,–,–,?
Cc1cc2c(c(=O)n1Cc1ccc3c(c1)OCO3)C(c1cccnc1)C(C#N)=C(N)O2 (stereo unspecified),–,–,12µM,–,?,–[5.75 µM]
CC(Cc1ccc(O)c(O)c1)C(C)Cc1ccc(O)c(O)c1 (stereo unspecified),10µM,·,?,·,·,15.1µM
O=C(CCCC(=O)N(c1ccc2c(c1)OCCO2)C(C(=O)NC1CCCCC1)c1ccc(F)cc1)Nc1ccccn1 (stereo unspecified),–,–,?,-68,–,10µM
O=C(Nc1nccs1)C1CC(=O)N(CCc2ccc(F)cc2)C1 (stereo unspecified),–,–,–,-62,–,–
COc1ccc(-c2oc(NC(=O)CCl)c(C#N)c2-c2ccc(OC)cc2)cc1,–,?,·,–,–,9.3µM
COc1ccc(Cl)cc1Nc1cc(C)nc2nc(-c3ccccc3C)nn12,·,–,·,–,·,·
